Measured values as given in PubChem BioAssay (Tox21).
Where “and” joins values, the source holds several entries; their conditions need not be identical. Equal values may be shown once. Records with an inconclusive call do not appear. Entries that show only a call come without a potency. A structure can be active in one record and inactive in another. Calls of active or inactive are those of the source. Unless noted, calls follow the shape of the dose curve; as a rule, active = well fitted curve in the direction sought with a large enough effect in the repeat runs; inconclusive = weak or mixed curves; inactive = no such curve, though single readings can be large; an effect the other way counts as inactive or inconclusive.

How the values were obtained:
[1] = biological target: Peroxisome proliferator-activated receptor delta (Homo sapiens) (UniProt Q03181); test: qHTS assay to identify small molecule agonists of the peroxisome proliferator-activated receptor delta (PPARd) signaling pathway (AID 743212; calls by dose curve;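 also: HEK293H cells with PPARd UAS beta-lactamase reporter GeneBLAzer system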)
Peroxisome proliferator-activated receptor delta (Homo sapiens), sequence (Q03181 whole entry, looked up): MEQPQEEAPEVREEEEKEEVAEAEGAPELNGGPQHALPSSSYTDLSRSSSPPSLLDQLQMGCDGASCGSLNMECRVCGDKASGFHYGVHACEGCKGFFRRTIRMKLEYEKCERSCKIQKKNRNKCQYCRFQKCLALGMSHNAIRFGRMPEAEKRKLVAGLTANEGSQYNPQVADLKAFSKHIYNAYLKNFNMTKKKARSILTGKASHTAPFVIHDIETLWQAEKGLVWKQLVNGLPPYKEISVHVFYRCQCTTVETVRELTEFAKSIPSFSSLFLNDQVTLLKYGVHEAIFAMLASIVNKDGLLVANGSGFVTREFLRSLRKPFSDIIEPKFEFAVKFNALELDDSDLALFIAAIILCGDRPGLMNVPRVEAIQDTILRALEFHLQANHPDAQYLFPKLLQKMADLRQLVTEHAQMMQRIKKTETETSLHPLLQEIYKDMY
How it was run: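 Beta-lactamase reporter readout: a ratiometric FRET signal from the LiveBLAzer substrate after 2 h at room temperature. Compound exposure at 37 °C in PPARδ-bla HEK293H cells driven by an upstream activator sequence.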

[2] = qHTS assay to identify small molecule antagonists of the peroxisome proliferator-activated receptor delta (PPARd) signaling pathway - cell viability counter screen (AID 743213); also: nearly all actives have a fitted effect of over 50% in size; also: potency is read from the fitted curve at half-maximal effect
How it was run: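 CellTiter-Glo was added to PPARd-bla HEK293H wells following 17 h compound treatment in the presence of 300 nM L165041. Luminescence was recorded after 30 min at room temperature.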

[3] = biological target: Peroxisome proliferator-activated receptor delta (Homo sapiens) (UniProt Q03181); test: qHTS assay to identify small molecule antagonists of the peroxisome proliferator-activated receptor delta (PPARd) signaling pathway (AID 743215; active = well fitted inhibition curve with a large enough effect in the signal ratio in the repeat runs, not every such curve was filed as active; the % refers to the signal ratio;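 also: cells stimulated with agonist L165041 at 300 nM final during compound exposure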; also: potency is read from the fitted curve at half-maximal effect)
How it was run: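 Fluorescence from cleaved LiveBLAzer B/G FRET substrate (2 h, room temperature) reports PPARd-driven beta-lactamase in HEK293H UAS-bla cells. Cells had been treated 17 h at 37 C with compound plus 300 nM final L165041.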

[4] = biological target: Bile acid receptor (Homo sapiens) (UniProt Q96RI1); test: qHTS assay to identify small molecule antagonists of the farnesoid-X-receptor (FXR) signaling pathway (AID 743217; active = well fitted inhibition curve with a large enough effect in the signal ratio in the repeat runs, not every such curve was filed as active; the % refers to the signal ratio; also: potency is read from the fitted curve at half-maximal effect)
Bile acid receptor (Homo sapiens), sequence (Q96RI1 whole entry, looked up): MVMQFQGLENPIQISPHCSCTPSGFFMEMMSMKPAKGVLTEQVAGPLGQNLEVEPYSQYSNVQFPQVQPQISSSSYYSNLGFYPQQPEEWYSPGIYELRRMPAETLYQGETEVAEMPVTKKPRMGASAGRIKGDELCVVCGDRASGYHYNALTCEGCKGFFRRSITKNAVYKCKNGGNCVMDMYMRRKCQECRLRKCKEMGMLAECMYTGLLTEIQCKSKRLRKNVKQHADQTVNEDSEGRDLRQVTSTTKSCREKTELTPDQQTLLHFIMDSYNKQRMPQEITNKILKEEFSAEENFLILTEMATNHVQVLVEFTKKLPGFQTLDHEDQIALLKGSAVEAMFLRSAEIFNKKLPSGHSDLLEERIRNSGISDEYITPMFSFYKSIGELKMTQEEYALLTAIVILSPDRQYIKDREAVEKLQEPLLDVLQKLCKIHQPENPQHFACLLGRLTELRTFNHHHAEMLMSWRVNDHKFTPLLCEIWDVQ
How it was run: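 FRET fluorescence after 2 h room-temperature LiveBLAzer loading gives the readout. Prior step: FXR-bla HEK 293T cells, seeded and incubated 5 h, received test compounds plus 50 uM final CDCA for 16 h at 37 °C.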

[5] = qHTS assay to identify small molecule agonists of the farnesoid-X-receptor (FXR) signaling pathway - cell viability counter screen (AID 743218); also: nearly all actives have a fitted effect of over 45% in size; also: potency is read from the fitted curve at half-maximal effect
How it was run: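 Readout: CellTiter-Glo luminescence, 30 min RT, multiplexed after the FXR-bla FRET reading. HEK 293T FXR-UAS-bla cells received compound 5 h post-plating and were incubated 16 h at 37 C.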

[6] = qHTS assay to identify small molecule antagonists of the farnesoid-X-receptor (FXR) signaling pathway - cell viability counter screen (AID 743221; active = well fitted cell-killing curve with a large enough effect in the repeat runs, not every such curve was filed as active; also: nearly all actives have a fitted effect of over 50% in size; also: potency is read from the fitted curve at half-maximal effect)
How it was run: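 Compound effects on cell number were measured as CellTiter-Glo luminescence in HEK 293T cells expressing FXR-UAS-bla, after 16 h at 37 C with 50 uM CDCA (final).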

[7] = biological target: Vitamin D3 receptor (Homo sapiens) (UniProt P11473); test: qHTS assay to identify small molecule antagonists of the vitamin D receptor (VDR) signaling pathway (AID 743223; active = well fitted inhibition curve with a large enough effect in the signal ratio in the repeat runs, not every such curve was filed as active; the % refers to the signal ratio; also: potency is read from the fitted curve at half-maximal effect)
Vitamin D3 receptor (Homo sapiens), sequence (P11473 whole entry, looked up): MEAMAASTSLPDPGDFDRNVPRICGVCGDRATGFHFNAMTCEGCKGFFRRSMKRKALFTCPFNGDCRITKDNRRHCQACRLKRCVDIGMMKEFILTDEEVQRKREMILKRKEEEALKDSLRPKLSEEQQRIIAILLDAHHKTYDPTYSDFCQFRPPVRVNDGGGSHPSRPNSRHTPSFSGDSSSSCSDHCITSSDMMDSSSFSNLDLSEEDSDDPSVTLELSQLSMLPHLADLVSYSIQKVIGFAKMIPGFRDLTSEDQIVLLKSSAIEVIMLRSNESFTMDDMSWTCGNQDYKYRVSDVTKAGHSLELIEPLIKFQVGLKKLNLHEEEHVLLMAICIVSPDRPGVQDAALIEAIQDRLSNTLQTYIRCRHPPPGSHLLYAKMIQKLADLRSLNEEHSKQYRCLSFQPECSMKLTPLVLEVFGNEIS
How it was run: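 Beta-lactamase activity in VDR-bla cells is measured by FRET substrate fluorescence (2 h, room temperature) after cells spend 16 h at 37C with test compound and 3 nM final 1alpha,25-dihydroxyvitamin D3.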

[8] = qHTS assay to identify small molecule agonists of the vitamin D receptor (VDR) signaling pathway - cell viability counter screen (AID 743224); also: nearly all actives have a fitted effect of over 50% in size; also: potency is read from the fitted curve at half-maximal effect
How it was run: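 In parallel with the bla FRET readout, cytotoxicity toward VDR-bla cells after 16 h compound exposure was assessed by CellTiter-Glo, with luminescence recorded after a 30 min room-temperature incubation.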

[9] = biological target: Bile acid receptor (Homo sapiens) (UniProt Q96RI1); test: qHTS assay to identify small molecule agonists of the farnesoid-X-receptor (FXR) signaling pathway (AID 743220; active = well fitted activation curve with a large enough effect in the signal ratio in the repeat runs, not every such curve was filed as active; the % refers to the signal ratio)
How it was run: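 FXR-UAS-bla HEK 293T cells carrying a UAS-driven beta-lactamase reporter were plated for 5 h at 37C/5% CO2, then exposed to DMSO-dissolved Tox21 10K compounds for 16 h at 37C. A LiveBLAzer B/G FRET substrate was loaded for 2 h at room temperature before fluorescence reading.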

[10] = biological target: Vitamin D3 receptor (Homo sapiens) (UniProt P11473); test: qHTS assay to identify small molecule agonists of the vitamin D receptor (VDR) signaling pathway (AID 743222; calls by dose curve)
How it was run: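 Following 4 h attachment at 37C, VDR-bla cells (2,000 per well) received DMSO-dissolved compounds or controls. After 16 h incubation, LiveBLAzer B/G FRET substrate was added and fluorescence read 2 h later at room temperature.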

| Compound | Potency [1] | Potency [2] | Potency [3] | Potency [4] | Potency [5] | Potency [6] | Potency [7] | Potency [8] | outcome [9] | Potency [10] |
| --- | --- | --- | --- | --- | --- | --- | --- | --- | --- | --- |
| CCCN(CCC)CCc1c[nH]c2ccccc12 | inactive | inactive | inactive | inactive | inactive | inactive | inactive | inactive |  |  |
| O=C(CCl)Nc1ccccc1 |  | inactive | 17.4 µM (active) |  | inactive |  |  | 24.5 µM (active) | inactive |  |
| Nc1ccccc1C(=O)Oc1ccc2ccccc2c1 |  | inactive |  | inactive | inactive | inactive | inactive | inactive | inactive |  |
| CC(C)(C)OO |  | inactive | inactive |  | inactive | inactive |  | inactive |  |  |
| Cc1cc(N=Nc2ccccc2C)ccc1N |  | inactive | inactive |  | inactive | inactive |  |  | inactive |  |
| ClCc1ccc(Cl)cc1Cl |  | inactive | inactive |  | inactive | inactive | inactive | inactive |  | inactive |
| CC(=O)O[C@H]1CC[C@@]2(C)C(=CC[C@@H]3[C@@H]2CC[C@]2(C)C(=O)CC[C@@H]32)C1 |  | inactive |  | inactive | inactive | inactive |  | inactive |  |  |
| CCN(CC)c1c([N+](=O)[O-])cc(C(F)(F)F)c(N)c1[N+](=O)[O-] |  | inactive | inactive |  |  | inactive | inactive | inactive |  | inactive |
| N#CNC#N |  | inactive |  | inactive | inactive | inactive | inactive | inactive | inactive |  |
| CN(C)CCc1c[nH]c2ccc(O)cc12 |  | inactive | inactive | inactive | inactive | inactive | inactive |  |  |  |
| CCCCCCCCCCCCCCCCCCn1cc[n+](C)c1 |  | 7.72 µM (active) | 19.4 µM (active) |  | 48.7 µM (active) |  |  | 9.72 µM (active) |  |  |
| CCOC(=O)OC1=C(c2cc(C)ccc2C)C(=O)NC12CCC(OC)CC2 (configuration not stated) |  | inactive |  | inactive | inactive | inactive |  | inactive | inactive | inactive |
| c1ccc(Nc2ccc3ccccc3c2)cc1 |  | inactive | inactive | inactive | inactive |  |  | inactive | inactive |  |
| FC(Cl)(Cl)Cl |  | inactive |  | inactive | inactive |  |  | inactive | inactive |  |
| Cc1cc(C)c(C2=C(OC(=O)CC(C)(C)C)C3(CCCC3)OC2=O)c(C)c1 |  | inactive | inactive | inactive | inactive | inactive |  | inactive | inactive |  |
| OC(c1ccc(Cl)cc1)(c1ccc(Cl)cc1)C(Cl)(Cl)Cl |  | inactive | inactive |  |  | inactive | inactive |  | inactive | inactive |
| CC(=O)c1cc(C(C)(C)C)cc2c1CCC2(C)C |  | inactive | inactive |  |  | inactive | inactive | 49 µM (active) |  |  |
| CCCCCCCCCCCCCN1CC(C)OC(C)C1 (configuration not stated) |  | inactive | inactive |  | inactive | inactive |  | inactive |  |  |
| O=C(Nc1ccc2[nH]ccc2c1)c1cc2cc(F)ccc2n1Cc1cccc(F)c1 |  | 43.6 µM (active) |  | 54.9 µM (active) | 49 µM (active) |  | 43.6 µM (active) | 43.6 µM (active) | inactive |  |
| Cn1cc(C2=C(c3cn(C4CCN(Cc5ccccn5)CC4)c4ccccc34)C(=O)NC2=O)c2ccccc21 |  | inactive | inactive |  | 16.8 µM (active) | inactive | inactive | inactive | inactive |  |
| Clc1ccc(C(c2ccc(Cl)cc2)C(Cl)(Cl)Cl)cc1 |  | inactive | inactive |  | inactive | inactive | inactive | 55.3 µM (active) and 43.6 µM (active) and inactive | inactive | inactive |
| CCOc1cc(C(C)(C)C)ccc1C1COC(c2c(F)cccc2F)=N1 (configuration not stated) |  | 33.4 µM (active) | 29.7 µM (active) |  | 33.4 µM (active) | 29.7 µM (active) |  | 23.6 µM (active) |  |  |
| CCCN(CCC)c1c([N+](=O)[O-])cc(S(N)(=O)=O)cc1[N+](=O)[O-] |  | 37 µM (active) | 58.6 µM (active) | 58.6 µM (active) |  |  |  | 52.2 µM (active) |  |  |
| NNC(=O)c1ccccc1 |  | inactive | inactive |  | inactive | inactive |  |  |  |  |
| N#C/C=C/C#N |  | inactive | inactive |  | 51.3 µM (active) | inactive | inactive | inactive |  |  |
| CC(Cc1ccc(C(C)(C)C)cc1)CN1C[C@@H](C)O[C@@H](C)C1 (some centres not stated) |  | inactive | inactive | inactive |  |  |  |  | inactive |  |
| O=C(NC(=O)c1c(F)cccc1F)Nc1cc(Cl)c(OC(F)(F)C(F)F)c(Cl)c1 |  | inactive | inactive |  | inactive | inactive |  | inactive |  |  |
| Clc1ccc(-c2ccc(Cl)c(Cl)c2Cl)c(Cl)c1Cl |  | inactive | inactive |  | 46.6 µM (active) | inactive | inactive | inactive | inactive |  |
| CC1(c2ccc(Oc3ccccc3)cc2)OC(=O)N(Nc2ccccc2)C1=O (configuration not stated) |  | 43.9 µM (active) | 24.7 µM (active) |  | 39.1 µM (active) |  |  | 17.5 µM (active) | inactive |  |
